Consider eight molecules from PubChem BioAssay (NCI).

The panel holds about 83,000 compounds, 20% with a hit somewhere; the sample as a whole holds those more often.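 In brief: 96-well plates, 48 h treatment, single concentration, percent growth endpoint.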 Values without a mark were called inactive. The source made the active and inactive calls. The calls were made as follows: active = growth percent below 10; inactive = the rest.

Some test systems named below: NCI-H23 lung; NCI-H226 lung; NCI-H322M lung; HOP-62 NSCLC; NCI-H460 lung; HOP-92 NSCLC; NCI-H522 lung; 786-0 renal; DU-145 prostate; K-562 leukemia; MALME-3M melanoma; MDA-MB-231 breast; RXF 393 renal; SF-268 CNS; SF-295 CNS; SF-539 CNS; UACC-257 melanoma; M14 melanoma; A549/ATCC NSCLC; COLO 205 colon.
Experiment in all cases: NCI-60 one-dose screen, 48 h (100 = growth as untreated, 0 = no growth, -100 = all killed)
Common to all, as to settings: 10 µM unless noted

On to `CCOC(=O)c1c(NC(=O)c2cccc(C(F)(F)F)c2)sc2c(CN(C)C)c(O)ccc12`, for which the growth in the experiment with NCI-H23 lung was 93.1%; with NCI-H226 lung, 101%; with NCI-H322M lung, 70.9%; with HOP-62 NSCLC it was 96.7%; with NCI-H460 lung, 2.61% (active); with HOP-92 NSCLC, -1.17% (active). Moreover, the growth with NCI-H522 lung is 71.9%; in the experiment with 786-0 renal, 12.1%; with DU-145 prostate, 72.5%; in the experiment with K-562 leukemia it was 2.41% (active); with MALME-3M melanoma, -38.5% (active); in the experiment on MDA-MB-231 breast, 58.9%. Also, the growth was 38.4% in the experiment with RXF 393 renal; 84.7% in the experiment on SF-268 CNS; 96.2% with SF-295 CNS; 49.3% with SF-539 CNS; -10.5% (active) with UACC-257 melanoma; -57.8% (active) in the experiment with M14 melanoma.
As for `O=C(CN1CCCCC1)Nc1nc(-c2cc3ccccc3oc2=O)cs1`, the growth was 109% in the experiment with NCI-H23 lung; 88.3% in the experiment with NCI-H226 lung; 93.9% with NCI-H322M lung; 96.2% in the experiment with HOP-62 NSCLC; 103% with NCI-H460 lung; 98.7% with HOP-92 NSCLC. The growth in the experiment on NCI-H522 lung was 93.6%; with A549/ATCC NSCLC it was 102%; in the experiment with 786-0 renal it was 95.4%; in the experiment on DU-145 prostate, 106%; in the experiment with K-562 leukemia, 90.9%; with MALME-3M melanoma, 103%. Further, the growth with MDA-MB-231 breast was 103%; in the experiment on RXF 393 renal, 100%; in the experiment with SF-268 CNS, 94.1%; in the experiment with SF-295 CNS, 102%; in the experiment on SF-539 CNS, 103%; with UACC-257 melanoma, 102%. The growth with M14 melanoma was 107%.
Consider `Nc1[nH]n2cc(-c3ccccc3)nc2c1N=Nc1ccc(S(N)(=O)=O)cc1`, for which the growth is 45.7% in the experiment on NCI-H23 lung; 52.7% with NCI-H226 lung; 36.6% in the experiment on NCI-H322M lung; 42.5% in the experiment on HOP-62 NSCLC; 20.1% in the experiment on NCI-H460 lung; 25.7% in the experiment with HOP-92 NSCLC. Moreover, the growth was 30.5% with NCI-H522 lung; 28.4% with 786-0 renal; 45.1% with COLO 205 colon; 42.9% in the experiment with DU-145 prostate; 32.9% in the experiment on K-562 leukemia; 25.6% with MALME-3M melanoma. In addition, the growth in the experiment with MDA-MB-231 breast was 20%; in the experiment with RXF 393 renal it was 6.61% (active); with SF-268 CNS it was 36.5%; with SF-295 CNS, 48%; with SF-539 CNS, 19.6%; in the experiment with UACC-257 melanoma, 68.9%. The growth in the experiment on M14 melanoma is 31.4%.
For `Cc1ccc2c(n1)C(=O)C(Br)=C(C1CCCC1)C2=O`, the growth in the experiment on NCI-H23 lung is 92.4%; with NCI-H226 lung it was 94.3%; in the experiment on NCI-H322M lung, 100%; with HOP-62 NSCLC, 84%; with NCI-H460 lung it was 110%; with HOP-92 NSCLC it was 98.4%. Moreover, the growth in the experiment on NCI-H522 lung is 83.6%; in the experiment on 786-0 renal, 101%; in the experiment on COLO 205 colon, 52%; with DU-145 prostate, 105%; with K-562 leukemia, 34.3%; in the experiment on MALME-3M melanoma, 110%. In addition, the growth in the experiment with MDA-MB-231 breast was 85.2%; with RXF 393 renal it was 89.3%; with SF-268 CNS, 96.5%; with SF-295 CNS, 103%; in the experiment on SF-539 CNS it was 99.7%; with UACC-257 melanoma, 99.3%. In addition, the growth in the experiment on M14 melanoma is 101%.
For the molecule `Cc1[nH]c(=O)[nH]c(=O)c1Br`, the growth was 97.9% with NCI-H23 lung; 108% in the experiment with NCI-H226 lung; 120% in the experiment with NCI-H322M lung; 104% in the experiment with HOP-62 NSCLC; 105% in the experiment with NCI-H460 lung; 102% with HOP-92 NSCLC. For the same molecule, the growth with NCI-H522 lung is 111%; in the experiment on 786-0 renal, 107%; in the experiment with COLO 205 colon, 112%; in the experiment with DU-145 prostate, 125%; in the experiment on K-562 leukemia, 98.3%; with MALME-3M melanoma it was 119%. For the same molecule, the growth in the experiment on MDA-MB-231 breast was 99.3%; in the experiment on RXF 393 renal, 115%; in the experiment on SF-268 CNS, 95.2%; with SF-295 CNS, 98.4%; in the experiment with SF-539 CNS it was 114%; in the experiment with UACC-257 melanoma, 88.1%. For the same molecule, the growth in the experiment with M14 melanoma is 107%.
Regarding `CCC1=C[C@@H]2C[C@]3(C(=O)OC)c4[nH]c5ccccc5c4CC[N@+](CC(=O)Nc4cc5c(cc4OC)N(C)[C@H]4[C@@](O)(C(=O)OC)[C@H](OC(C)=O)[C@]6(CC)C=CCN7CC[C@]54[C@@H]76)(C2)[C@H]13`, the growth in the experiment on NCI-H23 lung was 104%; in the experiment on NCI-H226 lung it was 98.7%; in the experiment on NCI-H322M lung it was 102%; in the experiment on HOP-62 NSCLC, 99.5%; in the experiment on NCI-H460 lung, 109%; in the experiment with HOP-92 NSCLC, 88%. For the same molecule, the growth with NCI-H522 lung was 92.4%; in the experiment on 786-0 renal, 99.1%; with COLO 205 colon it was 104%; with DU-145 prostate, 117%; in the experiment on K-562 leukemia it was 106%; in the experiment with MALME-3M melanoma, 102%. Further, the growth with MDA-MB-231 breast is 98.2%; with RXF 393 renal, 114%; with SF-268 CNS, 105%; with SF-295 CNS it was 107%; in the experiment on SF-539 CNS, 106%; in the experiment on UACC-257 melanoma, 101%. In the experiment with M14 melanoma, the growth is 97.7%.
As to `Cc1cc(C(=O)Nc2ncc(Cc3cccc(C(F)(F)F)c3)s2)c2ccccc2n1`, the growth in the experiment on NCI-H23 lung was 51.6%; in the experiment on NCI-H226 lung, 54.4%; with NCI-H322M lung, 59.3%; in the experiment with HOP-62 NSCLC, 31.8%; in the experiment with NCI-H460 lung, 11.3%; with HOP-92 NSCLC, 28%. Besides, the growth with NCI-H522 lung is 10.3%; in the experiment with 786-0 renal, 38%; in the experiment with COLO 205 colon, 19.2%; in the experiment with DU-145 prostate, 57.4%; in the experiment with K-562 leukemia it was 7.79% (active); in the experiment on MALME-3M melanoma it was 26.8%. In addition, the growth was 56.4% in the experiment with MDA-MB-231 breast; 31.1% in the experiment on RXF 393 renal; 37.2% in the experiment with SF-268 CNS; 15.1% in the experiment on SF-295 CNS; 21.9% in the experiment on SF-539 CNS; 43.3% in the experiment with UACC-257 melanoma. Further, the growth in the experiment with M14 melanoma is 3.81% (active).
`CCOC(=O)c1cc(C)n(-c2ccc(C(=O)O)cc2)c1C`: the growth with NCI-H23 lung is 89.4%; with NCI-H226 lung, 98.6%; in the experiment on NCI-H322M lung, 114%; in the experiment with HOP-62 NSCLC, 88.1%; in the experiment with NCI-H460 lung, 44.1%; in the experiment on HOP-92 NSCLC, 100%. The growth in the experiment on NCI-H522 lung is 65.8%; in the experiment on A549/ATCC NSCLC, 91.4%; with 786-0 renal, 101%; in the experiment with DU-145 prostate, 7.16% (active); in the experiment with K-562 leukemia it was 116%; in the experiment on MALME-3M melanoma it was 130%. Also, the growth in the experiment with MDA-MB-231 breast was 80%; in the experiment on RXF 393 renal, 80.8%; with SF-268 CNS it was 92.3%; in the experiment with SF-295 CNS it was 90.7%; with SF-539 CNS it was 105%; with UACC-257 melanoma it was 96.5%. For the same molecule, in the experiment with M14 melanoma, the growth was 89.7%.
